According to PubChem BioAssay AID1478 (National Center for Advancing Translational Sciences (NCATS), 2009):
The whole screen tested about 200,000 compounds, of which about 860 (0.43%) were called active. Calls follow the shape of the dose curve; as a rule, active = well fitted inhibition curve with a large enough effect; inconclusive = small, poorly fitted or top-dose-only effect; inactive = flat fitted curve, though single readings scatter. The list comes from a sample in which actives are over-represented; it also holds similar structures and randomly drawn compounds.

What follows are compounds tested against Cruzipain (Trypanosoma cruzi) (UniProt P25779) (assay: qHTS Assay for Promiscuous and Specific Inhibitors of Cruzain (with detergent)). Settings: purified cruzain, Z-FR-AMC fluorescence, 0.01% Triton.
Procedure: Cruzain (3.4.22.51) is a cysteine protease from the tropical parasite Trypanosoma cruzi. Dual qHTS experiment was performed against the NCGC compound collection in order to 1) identify novel inhibitors of the enzyme and 2) profile the compound collection for promiscuous inhibitors operating via colloidal aggregation (by performing detergent-free and detergent-containing comparison screens). Cruzain was assayed by the use of fluorogenic coumarin-based substrate Z-FR-AMC: proteolytic cleavage releases AMC, whose fluorescence is measured at 360 nm excitation and 450 nm emission. Purified cruzain was supplied by the labs of Prof. James McKerrow and Brian Shoichet, UC San Francisco.
This assay had 0.01% Triton X-100 concentration. See also releated assay "qHTS Assay for Promiscuous and Specific Inhibitors of Cruzain (without detergent)" with 0.00005% Triton X-100.
See following references for additional details:
Assay Provider: Shoichet, Brian; University of California, San Fancisco
Screening Center PI: Austin, C.P.
Screening Center: NIH Chemical Genomics Center [NCGC]
Buffer: 100 mM Sodium Acetate, pH 5.5, 5 mM DTT, Triton X-100 concentration: 0.01%.
Buffer in columns 3 and 4 as negative control (no enzyme).
Substrate solution: 2 uM final concentration of Z-FR-AMC (catalog number I-1160, Bachem) dispensed throughout the plate.
Enzyme: 1.5 nM Cruzain final concentration in columns 1, 2, 5-48. Column 1 is neutral (100% activity). Column 2 contained titration of covalent inhibitor K11777, starting concentration 1 mM, then 1:2 dilution in duplicate).
Three uL of enzyme or buffer were dispensed to 1536-well Greiner black solid bottom plates. Compounds and controls (23 nL) were transferred via Kalypsys PinTool. The plates were incubated for 15 min at room temperature, and then 1 uL of substrate solution was added to start the reaction. The plates were immediately transferred to and read 4 times every 30 seconds for 2 min on ViewLux High-throughput CCD imager (Perkin-Elmer) using 360 nm excitation and 450 nm emission fluorescence protocol. The fluorescence intensity difference between the third and the first time points (time lapse of 60 seconds) was used to compute reaction progress.
Also: nearly all actives have a fitted effect of over 40% in size.
Potency is read from the fitted curve at half-maximal effect.

Cruzipain (Trypanosoma cruzi), sequence (P25779 123-467 limits assumed): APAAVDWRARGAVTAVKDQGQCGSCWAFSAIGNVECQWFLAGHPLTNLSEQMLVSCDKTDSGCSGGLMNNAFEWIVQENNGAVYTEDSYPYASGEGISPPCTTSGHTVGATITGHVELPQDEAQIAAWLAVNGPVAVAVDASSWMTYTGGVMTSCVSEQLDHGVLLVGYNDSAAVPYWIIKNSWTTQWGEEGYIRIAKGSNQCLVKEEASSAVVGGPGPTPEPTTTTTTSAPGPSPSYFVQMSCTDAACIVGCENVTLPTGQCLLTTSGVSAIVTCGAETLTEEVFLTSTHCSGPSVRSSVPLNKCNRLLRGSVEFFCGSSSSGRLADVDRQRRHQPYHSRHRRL

**Q.** How did the max response, negative = inhibition turn out when `COc1ccccc1/C=C/C1=NC(=C\N(C)C)/C(=O)O1` was run?
**A.** -17.3% (inactive)

**Q.** `O=C(COC(=O)[C@H](Cc1ccccc1)NC(=O)c1cccs1)Nc1cc(F)ccc1F` was tested. Which Potency did it give?
**A.** 20 µM (active)

**Q.** Which max response, negative = inhibition does the source give for `Cc1nn(C(C)C(=O)NCCc2ccccc2)c(=O)c2c1sc1ccccc12` (stereo not drawn) here?
**A.** -6.56% (inactive)

**Q.** With `Nc1cc(=O)nc(SCc2ccccc2)n1Cc1ccco1` as the compound, how does the max response, negative = inhibition read?
**A.** -10.9% (inactive)

**Q.** With `Cc1c(C(=O)N(C)C)sc2c1c(=O)n(-c1ccc(F)cc1)c(=O)n2CC(=O)N(C)c1ccccc1` as the compound, how does the max response, negative = inhibition read?
**A.** 1.44% (inactive)

**Q.** How did the max response, negative = inhibition turn out when `COc1ccc(NC(=O)CSc2nnc(-c3nnn(-c4ccc(F)cc4)c3C)o2)cc1` was run?
**A.** -0.381% (inactive)

**Q.** `O=C(OCN1C(=O)c2ccccc2C1=O)/C(=C\c1ccco1)NC(=O)c1ccccc1` was tested. Which Potency did it give?
**A.** 0.316 µM (active)

**Q.** Which Potency does the source give for `CC(=O)c1c(O)c(C)c(O)c(Cc2c(O)c3c(c(C(=O)/C=C\c4ccccc4)c2O)OC(C)(C)C=C3)c1O` here?
**A.** 31.6 µM (active)

**Q.** With `CCOc1ccc(N(C)S(=O)(=O)c2cc(-c3cnc(C)o3)ccc2OC)cc1` as the compound, how does the max response, negative = inhibition read?
**A.** -8.69% (inactive)

**Q.** `COc1ccc(OCCCn2c(C)nc3cc(C)c(C)cc32)cc1` was tested. Which max response, negative = inhibition did it give?
**A.** -3.67% (inactive)

**Q.** For `O=S(=O)(c1ccc2nc(NCc3ccccc3Cl)ccc2c1)N1CCCCC1`, which max response, negative = inhibition is on record?
**A.** -1.7% (inactive)

**Q.** How did the max response, negative = inhibition turn out when `Cc1oc2ccc(O)c(CN3CCCCC3)c2c1C(=O)Nc1cccc(C(F)(F)F)c1` was run?
**A.** -4.76% (inactive)

**Q.** With `CC(C)c1ccc(NC(=O)C2CCN(c3nc(-c4ccc(C(C)C)cc4)no3)CC2)cc1` as the compound, how does the max response, negative = inhibition read?
**A.** 0.837% (inactive)

**Q.** Which max response, negative = inhibition does the source give for `CC(=O)c1c(O)c(C)c(O)c(Cc2c(O)c3c(c(C(=O)/C=C/c4ccccc4)c2O)OC(C)(C)C=C3)c1O` here?
**A.** -22.4% (inactive)

**Q.** Which max response, negative = inhibition does the source give for `Cc1cccn2c(=O)c3cc(C(=O)NC(C)c4ccccc4)c(=N)n(CCCO)c3nc12` (stereo not drawn) here?
**A.** -22.8% (inactive)

**Q.** `O=C(Nc1ccc(Br)cc1)c1ccc(Br)c(S(=O)(=O)NCc2ccccc2)c1` was tested. Which max response, negative = inhibition did it give?
**A.** -3.54% (inactive)

**Q.** Which max response, negative = inhibition does the source give for `CC(=O)NC1=NN(C(C)=O)C(C)(CCS(=O)(=O)c2ccc(Cl)c(Cl)c2)S1` (stereo not drawn) here?
**A.** -3.08% (inactive)

**Q.** How did the Potency turn out when `O=C(NCc1ccccn1)c1ccc2nc(-c3ccco3)c(-c3ccco3)nc2c1` was run?
**A.** 22.4 µM (active)

**Q.** Which max response, negative = inhibition does the source give for `CCOC(=O)c1cc2c(=O)n3ccccc3nc2n(Cc2ccco2)c1=NC(=O)c1ccc(F)cc1` here?
**A.** -23.1% (inactive)

**Q.** For `CC(C)c1ccc(NC(=O)Cn2nnc(C(=O)NCCc3ccccc3)c2N)cc1`, which max response, negative = inhibition is on record?
**A.** 0.0037% (inactive)

**Q.** How did the max response, negative = inhibition turn out when `COc1ccc(-n2c(=O)c3c(c4cc(OC)ccc4n3C)n(Cc3cccc(C)c3)c2=O)cc1` was run?
**A.** -1.25% (inactive)

**Q.** How did the max response, negative = inhibition turn out when `COc1ccc(OC)c(-n2nnc(-c3nc(-c4cc(OC)c(OC)c(OC)c4)no3)c2C)c1` was run?
**A.** 2.73% (inactive)

**Q.** How did the max response, negative = inhibition turn out when `Cc1ccc(CSc2nc3ccsc3c(=O)n2CCC(C)C)cc1` was run?
**A.** -1.1% (inactive)

**Q.** Which max response, negative = inhibition does the source give for `O=C(CCc1nc(CN2CCN(S(=O)(=O)c3ccc(Br)cc3)CC2)no1)N1CCCCC1` here?
**A.** -0.641% (inactive)

**Q.** With `CC(C)Oc1c(Br)cc(Br)cc1/C=N/NC(N)=S` as the compound, how does the Potency read?
**A.** 0.708 µM (active)

**Q.** `Cc1ccc(S(=O)(=O)c2c(Nc3cccc(Cl)c3)sc(C(=O)c3ccc4c(c3)OCO4)c2N)cc1` was tested. Which max response, negative = inhibition did it give?
**A.** -3.98% (inactive)

**Q.** Which max response, negative = inhibition does the source give for `CCn1cc2nc(SCc3cccc(F)c3)n(CCc3ccccc3)c(=O)c2n1` here?
**A.** -3.27% (inactive)

**Q.** Which max response, negative = inhibition does the source give for `COc1ccc2c(Sc3ccc(C)cc3)c(C(=O)NC(C)c3ccccc3)[nH]c2c1` (stereo not drawn) here?
**A.** -7.2% (inactive)
